We go through six compounds from ChEMBL document CHEMBL1961873, “Compounds: GSK PKIS; Assays: Nanosyn kinase panel” (2012).

Assay [1] deals with 5'-AMP-activated protein kinase catalytic subunit alpha-2 (Homo sapiens) (UniProt P54646). The settings on record: at 1 µM.
Assay [2] has as its target T1, NUAK family SNF1-like kinase 1 (Homo sapiens) (UniProt O60285).
T1 sequence (whole entry): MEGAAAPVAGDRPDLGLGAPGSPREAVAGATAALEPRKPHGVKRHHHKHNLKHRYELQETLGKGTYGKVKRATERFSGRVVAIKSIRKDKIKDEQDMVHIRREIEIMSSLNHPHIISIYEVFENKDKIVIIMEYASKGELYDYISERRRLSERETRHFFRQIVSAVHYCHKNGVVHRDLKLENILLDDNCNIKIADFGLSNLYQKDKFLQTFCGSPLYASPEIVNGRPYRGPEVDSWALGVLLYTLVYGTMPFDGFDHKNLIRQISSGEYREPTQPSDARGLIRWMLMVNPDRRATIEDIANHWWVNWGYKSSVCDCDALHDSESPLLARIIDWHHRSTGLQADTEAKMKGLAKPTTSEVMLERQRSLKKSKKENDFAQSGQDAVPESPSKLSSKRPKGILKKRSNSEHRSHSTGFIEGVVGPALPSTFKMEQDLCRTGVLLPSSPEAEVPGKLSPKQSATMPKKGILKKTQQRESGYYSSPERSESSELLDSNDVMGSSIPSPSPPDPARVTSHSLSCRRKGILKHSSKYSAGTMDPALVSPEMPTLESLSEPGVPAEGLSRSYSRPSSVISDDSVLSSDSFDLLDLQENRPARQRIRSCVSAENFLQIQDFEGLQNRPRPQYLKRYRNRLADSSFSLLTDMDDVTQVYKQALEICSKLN
The settings on record: at 0.1 µM.

Assay [3] has as its target T1, NUAK family SNF1-like kinase 1 (Homo sapiens). The settings on record: at 1 µM.
For assay [4], the target named is T2, Serine/threonine-protein kinase BRSK1 (Homo sapiens) (UniProt Q8TDC3).
T2 sequence (whole entry): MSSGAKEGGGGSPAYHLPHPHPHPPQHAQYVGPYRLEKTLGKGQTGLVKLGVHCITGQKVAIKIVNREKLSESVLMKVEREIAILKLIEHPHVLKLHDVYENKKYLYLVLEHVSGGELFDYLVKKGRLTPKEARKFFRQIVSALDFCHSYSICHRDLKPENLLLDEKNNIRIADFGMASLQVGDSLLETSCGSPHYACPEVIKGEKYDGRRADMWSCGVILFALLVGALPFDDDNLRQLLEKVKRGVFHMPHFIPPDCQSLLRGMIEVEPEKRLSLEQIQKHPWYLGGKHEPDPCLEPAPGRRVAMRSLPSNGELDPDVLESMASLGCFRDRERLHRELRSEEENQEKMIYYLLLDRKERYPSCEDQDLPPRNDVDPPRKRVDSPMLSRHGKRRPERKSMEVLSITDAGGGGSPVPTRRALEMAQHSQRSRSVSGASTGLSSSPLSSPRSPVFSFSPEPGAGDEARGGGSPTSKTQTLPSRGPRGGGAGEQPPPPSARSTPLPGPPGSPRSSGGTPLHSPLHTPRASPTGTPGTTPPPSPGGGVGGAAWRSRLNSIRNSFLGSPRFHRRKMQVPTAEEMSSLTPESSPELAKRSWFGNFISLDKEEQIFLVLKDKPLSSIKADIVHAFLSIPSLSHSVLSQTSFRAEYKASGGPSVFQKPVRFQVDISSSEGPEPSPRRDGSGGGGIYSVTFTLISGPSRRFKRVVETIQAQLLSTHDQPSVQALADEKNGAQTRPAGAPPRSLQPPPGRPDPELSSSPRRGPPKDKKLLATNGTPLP
The settings on record: at 0.1 µM.

In assay [5] the target is T2, Serine/threonine-protein kinase BRSK1 (Homo sapiens). The settings on record: at 1 µM.
The target in assay [6] is T3, Serine/threonine-protein kinase BRSK2 (Homo sapiens) (UniProt Q8IWQ3).
T3 sequence (whole entry): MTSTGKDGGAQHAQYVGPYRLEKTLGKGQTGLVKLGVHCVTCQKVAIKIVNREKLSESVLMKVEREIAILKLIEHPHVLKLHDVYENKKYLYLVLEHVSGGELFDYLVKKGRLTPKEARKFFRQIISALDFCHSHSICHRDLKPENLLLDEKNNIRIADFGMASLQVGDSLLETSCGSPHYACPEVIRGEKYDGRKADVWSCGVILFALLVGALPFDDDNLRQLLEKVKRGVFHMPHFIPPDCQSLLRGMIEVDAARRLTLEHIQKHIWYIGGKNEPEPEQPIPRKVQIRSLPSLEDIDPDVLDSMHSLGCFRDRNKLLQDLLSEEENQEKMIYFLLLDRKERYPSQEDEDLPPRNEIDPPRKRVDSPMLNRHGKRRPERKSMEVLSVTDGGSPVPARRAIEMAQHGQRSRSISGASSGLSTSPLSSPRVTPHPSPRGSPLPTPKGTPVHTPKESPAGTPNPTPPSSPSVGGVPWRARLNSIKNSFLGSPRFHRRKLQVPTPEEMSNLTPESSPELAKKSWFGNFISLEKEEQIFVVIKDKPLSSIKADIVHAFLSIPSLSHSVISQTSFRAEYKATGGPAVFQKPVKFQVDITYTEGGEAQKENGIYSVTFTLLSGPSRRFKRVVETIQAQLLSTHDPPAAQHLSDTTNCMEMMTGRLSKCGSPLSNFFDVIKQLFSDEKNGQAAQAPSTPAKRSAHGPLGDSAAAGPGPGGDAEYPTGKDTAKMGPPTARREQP
The settings on record: at 0.1 µM.

In assay [7] the target is T3, Serine/threonine-protein kinase BRSK2 (Homo sapiens). The settings on record: at 1 µM.
Assay [8] has as its target Calcium/calmodulin-dependent protein kinase type 1D (Homo sapiens) (UniProt Q8IU85). The settings on record: at 0.1 µM.
The target is the same in assay [9]. The settings on record: at 1 µM.
Assay [10] deals with Calcium/calmodulin-dependent protein kinase type II subunit alpha (Homo sapiens) (UniProt Q9UQM7). The settings on record: at 0.1 µM.
Chain of Calcium/calmodulin-dependent protein kinase type II subunit alpha (Homo sapiens) (Q9UQM7 whole entry): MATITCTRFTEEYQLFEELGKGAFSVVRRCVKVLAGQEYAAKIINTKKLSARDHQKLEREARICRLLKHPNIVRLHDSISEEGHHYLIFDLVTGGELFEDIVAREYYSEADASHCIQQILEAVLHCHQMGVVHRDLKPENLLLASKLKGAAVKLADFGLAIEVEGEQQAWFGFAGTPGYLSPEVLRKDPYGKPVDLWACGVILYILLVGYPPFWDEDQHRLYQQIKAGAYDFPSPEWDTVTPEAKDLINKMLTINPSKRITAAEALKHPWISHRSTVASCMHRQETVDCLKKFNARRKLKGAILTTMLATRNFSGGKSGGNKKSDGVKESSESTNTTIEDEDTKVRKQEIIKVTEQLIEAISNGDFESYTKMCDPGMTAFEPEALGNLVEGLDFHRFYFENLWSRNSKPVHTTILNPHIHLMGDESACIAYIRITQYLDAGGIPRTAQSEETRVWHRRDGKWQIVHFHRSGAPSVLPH
Assay [11] shares this target. The settings on record: at 1 µM.
Assay [12] has as its target Calcium/calmodulin-dependent protein kinase type II subunit delta (Homo sapiens) (UniProt Q13557). The settings on record: at 0.1 µM.
The target is the same in assay [13]. The settings on record: at 1 µM.
The target of assay [14] is T4, Calcium/calmodulin-dependent protein kinase type IV (Homo sapiens) (UniProt Q16566).
T4 sequence (whole entry): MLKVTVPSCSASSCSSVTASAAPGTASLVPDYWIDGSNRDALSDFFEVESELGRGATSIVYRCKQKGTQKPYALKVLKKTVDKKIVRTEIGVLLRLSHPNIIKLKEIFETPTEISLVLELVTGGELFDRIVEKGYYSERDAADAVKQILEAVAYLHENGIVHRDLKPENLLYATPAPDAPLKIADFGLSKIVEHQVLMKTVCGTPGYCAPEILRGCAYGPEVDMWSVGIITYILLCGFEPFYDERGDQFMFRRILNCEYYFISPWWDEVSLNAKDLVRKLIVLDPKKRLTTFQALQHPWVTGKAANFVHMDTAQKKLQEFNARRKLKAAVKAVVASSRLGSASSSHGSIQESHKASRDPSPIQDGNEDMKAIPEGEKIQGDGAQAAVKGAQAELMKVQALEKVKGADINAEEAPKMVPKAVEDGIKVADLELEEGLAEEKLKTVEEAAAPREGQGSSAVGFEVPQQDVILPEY
The settings on record: at 0.1 µM.

The target of assay [15] is T4, Calcium/calmodulin-dependent protein kinase type IV (Homo sapiens). The settings on record: at 1 µM.
Assay [16] addresses T5, Serine/threonine-protein kinase Chk1 (Homo sapiens) (UniProt O14757).
T5 sequence (whole entry): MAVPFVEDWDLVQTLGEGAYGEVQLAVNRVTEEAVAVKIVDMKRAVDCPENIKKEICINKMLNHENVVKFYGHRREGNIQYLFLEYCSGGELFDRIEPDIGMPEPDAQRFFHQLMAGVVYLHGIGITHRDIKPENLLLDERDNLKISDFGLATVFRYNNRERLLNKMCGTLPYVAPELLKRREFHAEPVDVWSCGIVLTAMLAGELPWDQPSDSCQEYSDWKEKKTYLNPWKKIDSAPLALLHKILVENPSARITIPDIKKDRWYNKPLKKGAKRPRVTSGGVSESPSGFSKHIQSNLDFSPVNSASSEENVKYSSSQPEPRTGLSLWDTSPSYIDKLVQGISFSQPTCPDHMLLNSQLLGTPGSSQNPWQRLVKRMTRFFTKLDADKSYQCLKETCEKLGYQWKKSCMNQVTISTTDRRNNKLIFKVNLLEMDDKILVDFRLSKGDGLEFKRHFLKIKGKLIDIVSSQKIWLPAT
The settings on record: at 0.1 µM.

For assay [17], the target named is T5, Serine/threonine-protein kinase Chk1 (Homo sapiens). The settings on record: at 1 µM.
For assay [18], the target named is Serine/threonine-protein kinase Chk2 (Homo sapiens) (UniProt O96017). The settings on record: at 0.1 µM.
Chain of Serine/threonine-protein kinase Chk2 (Homo sapiens) (O96017 whole entry): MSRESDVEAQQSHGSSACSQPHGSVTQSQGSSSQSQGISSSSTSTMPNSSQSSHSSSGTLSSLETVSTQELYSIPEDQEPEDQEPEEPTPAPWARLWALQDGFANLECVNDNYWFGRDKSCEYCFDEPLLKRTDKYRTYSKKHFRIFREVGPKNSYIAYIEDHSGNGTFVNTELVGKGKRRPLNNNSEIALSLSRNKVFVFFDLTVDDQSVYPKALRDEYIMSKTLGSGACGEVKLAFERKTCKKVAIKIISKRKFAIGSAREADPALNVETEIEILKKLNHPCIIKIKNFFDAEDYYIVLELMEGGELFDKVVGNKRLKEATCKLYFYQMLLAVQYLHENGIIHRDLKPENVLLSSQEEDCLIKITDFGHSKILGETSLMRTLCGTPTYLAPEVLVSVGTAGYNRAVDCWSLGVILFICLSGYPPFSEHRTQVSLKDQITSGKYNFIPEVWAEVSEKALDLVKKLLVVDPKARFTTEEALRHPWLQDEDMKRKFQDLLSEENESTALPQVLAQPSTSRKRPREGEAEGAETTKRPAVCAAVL
For assay [19] the target is unchanged. The settings on record: at 1 µM.
In assay [20] the target is Death-associated protein kinase 1 (Homo sapiens) (UniProt P53355). The settings on record: at 0.1 µM.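 Further: reported figure is the mean inhibition of DAPK1.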
Chain of Death-associated protein kinase 1 (Homo sapiens) (P53355 whole entry, looked up): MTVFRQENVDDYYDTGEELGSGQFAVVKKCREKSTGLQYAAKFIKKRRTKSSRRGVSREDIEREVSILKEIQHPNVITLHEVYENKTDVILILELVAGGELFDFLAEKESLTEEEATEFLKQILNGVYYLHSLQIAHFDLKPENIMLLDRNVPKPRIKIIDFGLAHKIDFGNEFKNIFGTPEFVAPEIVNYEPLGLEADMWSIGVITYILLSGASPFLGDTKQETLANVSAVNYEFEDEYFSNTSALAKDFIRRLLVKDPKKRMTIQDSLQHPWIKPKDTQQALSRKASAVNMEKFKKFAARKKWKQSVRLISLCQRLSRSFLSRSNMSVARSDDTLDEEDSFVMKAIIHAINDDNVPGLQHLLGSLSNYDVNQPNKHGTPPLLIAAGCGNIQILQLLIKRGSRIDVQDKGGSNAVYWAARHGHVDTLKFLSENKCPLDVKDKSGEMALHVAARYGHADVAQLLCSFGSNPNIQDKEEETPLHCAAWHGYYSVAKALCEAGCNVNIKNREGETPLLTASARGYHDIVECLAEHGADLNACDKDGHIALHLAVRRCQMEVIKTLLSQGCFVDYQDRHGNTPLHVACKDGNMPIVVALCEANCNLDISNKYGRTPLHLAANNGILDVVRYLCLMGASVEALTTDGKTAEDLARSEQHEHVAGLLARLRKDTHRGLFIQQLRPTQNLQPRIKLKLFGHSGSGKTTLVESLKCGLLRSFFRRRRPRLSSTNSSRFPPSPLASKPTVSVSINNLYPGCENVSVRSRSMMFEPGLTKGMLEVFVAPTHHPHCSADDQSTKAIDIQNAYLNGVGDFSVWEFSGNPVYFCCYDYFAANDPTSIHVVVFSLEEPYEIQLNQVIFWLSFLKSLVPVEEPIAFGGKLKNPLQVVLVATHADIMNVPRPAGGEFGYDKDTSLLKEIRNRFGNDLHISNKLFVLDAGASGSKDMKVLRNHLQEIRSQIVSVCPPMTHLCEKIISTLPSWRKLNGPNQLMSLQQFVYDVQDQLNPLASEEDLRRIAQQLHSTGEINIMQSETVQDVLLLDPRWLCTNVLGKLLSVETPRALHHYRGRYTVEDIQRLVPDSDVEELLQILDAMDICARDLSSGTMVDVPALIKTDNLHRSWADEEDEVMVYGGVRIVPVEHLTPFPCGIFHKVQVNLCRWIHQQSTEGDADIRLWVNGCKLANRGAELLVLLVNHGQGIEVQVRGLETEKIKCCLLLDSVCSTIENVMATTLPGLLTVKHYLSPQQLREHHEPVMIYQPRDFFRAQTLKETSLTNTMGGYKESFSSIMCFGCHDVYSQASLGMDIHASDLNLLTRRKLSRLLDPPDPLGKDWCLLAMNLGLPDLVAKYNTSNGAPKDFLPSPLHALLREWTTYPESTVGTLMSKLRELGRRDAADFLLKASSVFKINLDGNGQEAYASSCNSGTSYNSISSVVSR

Chain of 5'-AMP-activated protein kinase catalytic subunit alpha-2 (Homo sapiens) (P54646 whole entry, looked up): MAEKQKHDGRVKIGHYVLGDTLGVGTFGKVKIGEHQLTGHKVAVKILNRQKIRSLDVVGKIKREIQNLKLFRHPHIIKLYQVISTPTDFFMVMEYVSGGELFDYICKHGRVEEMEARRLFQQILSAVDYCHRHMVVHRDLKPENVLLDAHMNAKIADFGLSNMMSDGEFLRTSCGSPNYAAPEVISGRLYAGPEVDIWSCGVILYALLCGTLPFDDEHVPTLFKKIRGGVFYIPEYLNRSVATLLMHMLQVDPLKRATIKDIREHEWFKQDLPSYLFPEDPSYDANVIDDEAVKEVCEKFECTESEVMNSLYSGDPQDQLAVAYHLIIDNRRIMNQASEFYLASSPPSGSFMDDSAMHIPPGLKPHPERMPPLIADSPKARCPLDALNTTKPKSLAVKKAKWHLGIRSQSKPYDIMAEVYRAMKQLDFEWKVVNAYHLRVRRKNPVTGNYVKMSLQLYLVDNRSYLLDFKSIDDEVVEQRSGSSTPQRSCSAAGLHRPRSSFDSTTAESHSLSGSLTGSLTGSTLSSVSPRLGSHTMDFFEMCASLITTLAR
Chain of Calcium/calmodulin-dependent protein kinase type 1D (Homo sapiens) (Q8IU85 whole entry, looked up): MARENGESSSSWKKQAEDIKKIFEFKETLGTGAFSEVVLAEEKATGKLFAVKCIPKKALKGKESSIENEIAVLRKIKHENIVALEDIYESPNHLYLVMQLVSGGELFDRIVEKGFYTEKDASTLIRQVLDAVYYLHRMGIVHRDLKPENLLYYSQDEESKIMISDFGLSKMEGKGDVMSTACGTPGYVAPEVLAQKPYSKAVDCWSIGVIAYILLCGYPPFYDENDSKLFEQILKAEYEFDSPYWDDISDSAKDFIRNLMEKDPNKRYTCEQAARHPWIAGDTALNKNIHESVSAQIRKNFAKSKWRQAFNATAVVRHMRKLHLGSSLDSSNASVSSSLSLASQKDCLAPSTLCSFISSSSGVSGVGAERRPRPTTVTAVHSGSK
Chain of Calcium/calmodulin-dependent protein kinase type II subunit delta (Homo sapiens) (Q13557 whole entry): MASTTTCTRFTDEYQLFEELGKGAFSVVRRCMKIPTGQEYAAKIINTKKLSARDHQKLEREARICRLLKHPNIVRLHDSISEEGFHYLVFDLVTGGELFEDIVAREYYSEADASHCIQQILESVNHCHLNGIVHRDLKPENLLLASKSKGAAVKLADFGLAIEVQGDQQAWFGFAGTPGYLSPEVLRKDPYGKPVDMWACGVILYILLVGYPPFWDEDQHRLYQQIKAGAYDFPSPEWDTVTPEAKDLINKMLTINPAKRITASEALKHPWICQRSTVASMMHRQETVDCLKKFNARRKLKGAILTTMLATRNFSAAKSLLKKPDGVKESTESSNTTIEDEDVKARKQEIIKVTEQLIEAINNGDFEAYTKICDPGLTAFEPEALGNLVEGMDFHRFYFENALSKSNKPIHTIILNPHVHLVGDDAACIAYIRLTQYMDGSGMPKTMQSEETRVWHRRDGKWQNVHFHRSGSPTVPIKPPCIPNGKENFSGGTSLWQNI

Regarding `FC(F)(F)c1cccc(Nc2nccc(-c3cnn4nc(-c5ccccc5)ccc34)n2)c1`, the inhibition in [1] is 2.89%; in assay [2], -0.22%; in [3] it was 4.2%; in assay [4] it was -0.11%; in assay [5], 4.72%; in assay [6], 1.87%. In addition, the inhibition in [7] was 2.68%; in assay [8], 0.17%; in assay [9], 0.28%; in assay [10] it was 0.97%; in [11], -0.96%; in assay [12], 0.96%. For the same compound, the inhibition is -1.12% in [13]; 1.79% in [14]; -1.25% in assay [15]; 3.93% in assay [16]; 1.39% in assay [17]; 0.57% in assay [18]. Further, the inhibition in assay [19] was 1.27%; in [20] it was 3.36%.

Regarding `CN(C)CCCNc1nccc(-c2c(-c3ccc(F)cc3)nn3cc(C(F)(F)F)ccc23)n1`, the inhibition was 2.79% in [1]; -1.31% in [2]; 7.22% in assay [3]; 1.29% in assay [4]; 4.81% in [5]; 0.82% in assay [6]. Further, the inhibition in assay [7] came out at 4.17%; in [8], 1.56%; in [9] it was 1.39%; in assay [10], 3.05%; in [11], 4.26%; in [12], 3.65%. The inhibition in [13] was 4.37%; in [14], 1.43%; in [15], 2.27%; in [16], -3.07%; in assay [17], 1.13%; in assay [18], 0.82%. Moreover, the inhibition in assay [19] worked out at 0.61%; in assay [20] it was 0.55%.

Regarding `O=C(Nc1ccc(Oc2ccc3[nH]c(NC(=O)c4ccccc4)nc3c2)cc1)Nc1cc(C(F)(F)F)ccc1F`, the inhibition in assay [1] was determined as 4.55%; in assay [2], 1.15%; in assay [3] it was 3.05%; in [4], 0.18%; in assay [5], 0.16%; in assay [6], 1.2%. Further, the inhibition was 2.83% in assay [7]; -0.03% in assay [8]; 1.95% in [9]; 2.8% in assay [10]; 2.85% in assay [11]; 2.01% in assay [12]. Also, the inhibition in [13] was 4.57%; in assay [14] it was -0.56%; in assay [15], -0.86%; in [16] it was 4.82%; in [17], 5.63%; in assay [18], 1.47%. Further, the inhibition was 3.89% in assay [19] and 4.99% in [20].

Regarding `Fc1ccc(-c2ncn(C3CCNCC3)c2-c2ccnc(Oc3ccc4c(c3)OCO4)n2)cc1`, the inhibition worked out at 4.45% in assay [1]; 1.79% in [2]; 3.25% in assay [3]; 0.76% in [4]; 6.01% in assay [5]; 3.69% in assay [6]. For the same compound, the inhibition was 5.73% in assay [7]; -0.69% in [8]; 0.53% in [9]; 6.35% in [10]; 12.6% in [11]; 2.69% in [12]. For the same compound, the inhibition was 3.08% in assay [13]; 0.19% in assay [14]; 0.41% in assay [15]; -3.37% in assay [16]; -1.58% in [17]; -2.12% in [18]. The inhibition is -3.43% in assay [19] and -1.22% in assay [20].

Take `c1ccc(Oc2ccc(Nc3ncc(-c4ccccc4)o3)cc2)cc1`: the inhibition in assay [1] was 2.49%; in assay [2], -0.75%; in [3] it was 5.38%; in [4], -0.66%; in assay [5] it was 0.76%; in assay [6], 0%. Moreover, the inhibition in [7] was 1.39%; in [8], 0.01%; in assay [9], 0.14%; in assay [10] it was -0.24%; in assay [11], 0.18%; in assay [12], 0.76%. For the same compound, the inhibition in assay [13] came to 0.58%; in [14], 0.49%; in assay [15], 1.32%; in assay [16] it was 0.67%; in assay [17] it was 1.6%; in assay [18], 0.58%. Moreover, the inhibition in assay [19] came to 1.05%; in [20] it was 0.04%.

As for `CCc1ccc(Oc2nccc(-c3c(-c4ccc(F)cc4)ncn3C3CCNCC3)n2)cc1`, the inhibition was 7.27% in assay [1]; -0.89% in [2]; 3.95% in assay [3]; 1.81% in assay [4]; -0.56% in assay [5]; 1.84% in [6]. The inhibition in assay [7] came out at 3.86%; in [8], 1.54%; in assay [9] it was 3.63%; in [10] it was 4.59%; in assay [11], 5.86%; in [12] it was 4.44%. Also, the inhibition in assay [13] amounted to 7.05%; in assay [14] it was 2.89%; in [15], 5.14%; in assay [16] it was 4.54%; in assay [17] it was 6.62%; in [18] it was 3.02%. Besides, the results for the inhibition in [19] and in [20] were 5.66% and 4.58%, respectively.
